HCV inh – qHTS Assay for Inhibitors of Hepatitis C Virus (HCV) | AID 651820, 2012 | Potency, µM (series often up to 41.8 µM), inactives show at the highest dose activity change, negative = inhibition, most hits filed as inhibitors | 3.4% of 340,000 active | Huh7.5.1 HCVcc-Cre infection, luciferase reporter, 44 h; active = well fitted inhibition curve with a large enough effect; inconclusive = small, poorly fitted or top-dose-only effect, or another doubt; inactive = no such curve, though single readings can be large or run the other way; also: potency is read from the fitted curve at half-maximal effect; % is scaled to controls: 0 for no effect and ±100 for the full control effect
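Cells seeded at 1,000/well and cultured 4 h, then compounds added followed by HCVcc-Cre virus (~0.5 moi). After 44 h further culture, luciferase substrate was added, plates held 15 min at room temperature, and luminescence read for 15 sec.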
SARS PLP yeast – qHTS of Yeast-based Assay for SARS-CoV PLP | S. cerevisiae expressing SARS-CoV PLpro, growth rescue | Potency, µM (top dose mostly 32.9 µM), without a hit: at the top dose activity, positive = growth rescue, usual class: activators | 0.19% of 330,000 active | AID 485353, 2010; calls by dose curve; also: potency is read from the fitted curve at half-maximal effect; 0% is about no effect; nearly all actives have a fitted effect of over 55% in size
HCMV antiviral – qHTS Assay for inhibitors of the human cytomegalovirus (HCMV); activity change, negative = inhibition, % at 57.5 µM; HFF cells, HCMV-luciferase reporter, 72 h; stronger effect = lower value; 4.5% of 410,000 active; in the data active = activity change below about -60%; inconclusive = no clear call, values can overlap the other calls; inactive = above about -39%; also: % is scaled to controls: 0 for no effect and ±100 for the full control effect
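After 16 h attachment at 37C, HFF cells received test compound and HCMV-luciferase (1 PFU/cell); reporter luminescence read 72 h later, data normalized against buffer-only and known inhibitor Salinomycin.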
Lassa entry inh – qHTS for Inhibitors of binding or entry into cells for Lassa Virus | 1.2% of 300,000 active | AID 540256, 2011 | Potency, µM (doses to about 37.9 µM), for the others: at the highest dose activity change, negative = inhibition, most hits filed as inhibitors | Lassa virus pseudotype entry inhibition, cell reporter; calls by dose curve; tested in HEK293 cells; also: potency is read from the fitted curve at half-maximal effect; % is scaled to controls: 0 for no effect and ±100 for the full control effect; nearly all actives have a fitted effect of over 50% in size
FMDV antiviral – High Throughput Screening for Foot and Mouth Disease Virus Antivirals | FMDV antiviral cell-based qHTS | Potency, µM (series often up to 57.9 µM), for the others: at the top dose activity change, negative = inhibition, actives largely listed as inhibitors | 1.2% of 410,000 active | AID 1159524, 2015; calls by dose curve; tested in HEK293T cells; also: read-out not given here; potency is read from the fitted curve at half-maximal effect; % is scaled to controls: 0 for no effect and ±100 for the full control effect; nearly all actives have a fitted effect of over 45% in size
MARV entry inh – qHTS for inhibitors of binding or entry into cells for Marburg Virus; Marburg virus pseudotyped entry inhibition, cell reporter; Potency, µM (series often up to 37.8 µM), for the others: at the highest dose activity change, negative = inhibition, most hits filed as inhibitors; 1.8% of 300,000 active; calls by dose curve; tested in HEK293 cells; also: potency is read from the fitted curve at half-maximal effect; % is scaled to controls: 0 for no effect and ±100 for the full control effect
* hit, by the source's call; ? = inconclusive; · = no result shown; [ ] = dose if it differs, or a comment. A selection: hits, their analogues and other compounds. The true share with any hit is near 8%.

SMILES	HCV inh	SARS PLP yeast	HCMV antiviral	Lassa entry inh	FMDV antiviral	MARV entry inh
CCc1cccc(C)c1NC(=O)CCS(=O)(=O)c1ccc2c(c1)oc(=O)n2C	·	·	1	-1%[46.1 µM]	-11%	·
CCOc1cccc2cc(-c3nc4ccc(C(=O)O)cc4[nH]3)c(=O)oc12	·	0%	47	21%[46.1 µM]	11µM*	·
COc1ccc(OC)c(CNc2nc3ccccc3n2CCN2CCCCC2)c1	11µM*	7%	-30	-11%	-10%	?
O=C(CC1C(=O)N(c2ccc(F)cc2)C(=O)N1Cc1cccnc1)Nc1ccc(F)cc1 (stereo not given)	·	·	-8	14%[46.1 µM]	11%	·
C=CCc1ccccc1OCC(O)CN(C(C)C)C(C)C (stereo not given)	-12%	-2%	10	?	-15%	6.3µM*
Cc1cccc(N2C(=O)C(Oc3ccc(Cl)cc3Cl)C2C(=O)O)c1C (stereo not given)	32%	7%	-10	0%	?	1%
CCOC(=O)c1ccc(NC(=O)CSc2nnc(CCc3ccc(C)o3)n2-c2ccccc2)cc1	10µM*	16%	-1	-9%	-14%	-28%
COc1ccc(N2CCN(c3oc(/C=C/c4ccccc4OC)nc3C#N)CC2)cc1	·	·	-26	16%[46.1 µM]	-17%	11%[46.1 µM]
CC(=O)c1cccc(S(=O)(=O)Nc2cccc(S(=O)(=O)NC3=NCCC3)c2)c1	7%	?	-84*	-2%	51%	36%
O=C(Nc1ccnn1C1CCN(C(=O)c2ccccc2C(F)(F)F)CC1)C1CC1	5%	1%	-78*	?	15%	-1%
COc1ccc(/C=C/C(=O)Nc2sc3c(c2C(N)=O)CCC(C)C3)cc1OC (stereo not given)	·	·	-20	-23%[46.1 µM]	6%	13%[46.1 µM]
CCOc1ccc(CCNC(=O)CN2C(=O)c3cccnc3Oc3ccc(C)cc32)cc1OCC	-24%	-7%	26	-16%[46.1 µM]	-12%	·
COc1cccc(NC(=O)CSc2nc3ccccc3c(=O)n2CCCC(=O)N2CCCC2)c1	0%	-4%	-14	3%	-5%	-3%
O=C(N/N=C\c1cn(-c2ccccc2)nc1-c1ccccc1)c1ccc2c(c1)OCO2	13µM*	0%	-13	-16%	-10%	?
O=C(Nc1ccccc1)OCCOc1ccccc1	13µM*	5%	42	8%	17%	10%
Cc1oc(-c2cccc(Cl)c2)nc1CS(=O)(=O)CC(=O)NC1CCCC1	-7%	3%	-62*	-6%[46.1 µM]	-5%	7%[46.1 µM]
Cn1cc(CN2CCCC(C(=O)c3ccc(-c4ccccc4)cc3)C2)cn1 (stereo not given)	14µM*	0%	-18	·	8%	·
COc1cc(N2CCN(C(C)C)CC2)ccc1Nc1nc(Nc2cccc3ncccc23)c2cc[nH]c2n1	·	·	·	20µM*	·	·
COc1cccc(N2CCN(S(=O)(=O)c3ccc(-c4cc(C(F)(F)F)on4)s3)CC2)c1	·	·	19	10%[46.1 µM]	-11%	·
O=C(NCCN1C(=O)S/C(=C\c2ccc(F)cc2)C1=O)c1cccc(S(=O)(=O)N2CCOCC2)c1	10µM*	-20%	8	1%	-11%	-37%
Cc1ccc(-c2nnc(Nc3cccc(Br)c3)c3ccccc23)cc1S(=O)(=O)N1CCN(C)CC1	·	·	?	?	-15%	·
Cc1nc2ccccn2c1C(=O)NNS(=O)(=O)c1ccc(C(C)(C)C)cc1	?	4%	-63*	?	?	?
Cn1c(SCC(=O)N2c3ccccc3Sc3ccccc32)nc2ccccc21	4%	-5%	?	-15%	-26%	-52%
O=C(CN1C2CCCC1CC(NC(=O)C1CCCCC1)C2)Nc1ccccc1C(F)(F)F (stereo not given)	10µM*	-1%	-33	?	?	?
C#CCN1C(=O)[C@@]2(CC(C)=CC[C@@H](C)O2)c2ccccc21	·	·	·	·	·	16%[14.2 µM]
SMILES	HCV inh	SARS PLP yeast	HCMV antiviral	Lassa entry inh	FMDV antiviral	MARV entry inh
CCOc1ccc(Nc2oc(-c3ccc(COc4ccc(C)cc4)o3)nc2C#N)cc1	·	·	-20	-9%[46.1 µM]	20%	-22%[46.1 µM]
CCCCN(C)CC(O)Cn1cc(/C=C/C(=O)c2ccc(OCC)cc2)c2ccccc21 (stereo not given)	·	-1%	-107*	?	-21%	?
COc1ccc(Nc2nc(C)c3ccccc3n2)cc1	?	-4%	54	21%	33%	?
COc1cc(OC)cc(-c2cc3c(Nc4cccc(O)c4)nccc3[nH]2)c1	·	·	25	·	·	·
Cc1nc(C(F)(F)F)ccc1C(=O)N1CCC1(C)C(=O)NS(=O)(=O)c1c(C)noc1C (stereo not given)	·	·	-9	·	-13%	·
Cc1c(C(=O)N2CCCC2)sc2ncnc(NCCN(C)C)c12	·	·	·	·	-12%	·
COc1ccc(-n2sc3ccc(F)cc3c2=O)cc1	2.8µM*	0%	-5	·	-59%	·
COc1ccc(C2CC(c3ccccc3)=NN2S(=O)(=O)c2ccccc2)cc1 (stereo not given)	13µM*	0%	-40	·	-3%	·
Cc1ccc(-c2nc(CS(=O)(=O)CC(=O)NCCCN(Cc3ccccc3)C(C)C)c(C)o2)cc1	10µM*	6%	62	·	-24%	·
Cc1nn(-c2ccccc2)c(C)c1/C=N/NC(=O)CSc1nnc(SCc2ccc(Cl)cc2)s1	14µM*	8%	36	9.2µM*	?	?
Cc1ccccc1Nc1nnc(-c2ccc(C)c(S(=O)(=O)NCC3CCCO3)c2)c2ccccc12 (stereo not given)	·	·	-76*	-5%[46.1 µM]	20%	?
COC1C(=O)CCC2(CO2)C1(O)C1(C)OC1CC=C(C)C (stereo not given)	·	·	-76*	·	·	·
CCC(C)NC(=O)c1c(F)c(F)c(F)c(F)c1F (stereo not given)	13%	8%	-68*	0%	-16%	19%
COc1ccc(NS(=O)(=O)c2ccc(NS(=O)(=O)c3ccc4c(c3)OCCO4)cc2)cc1	·	·	18	18%[46.1 µM]	26%	-7%[46.1 µM]
COc1ccc2c(c1)cc1c(=O)n(CC(=O)NCCc3ccccc3)nc(C)n12	·	·	1	·	-27%	6%[46.1 µM]
O=C(NC1CCCCC1)c1ccc(CSc2nc3cccnc3n2Cc2ccc(F)cc2)cc1	·	·	-1	3%[46.1 µM]	?	·
COc1cccc(CNn2c(-c3cccc(C)c3)nc3ccccc3c2=O)c1	?	-18%	-73*	18µM*	·	?
O=C(Nc1nc2ccccc2[nH]1)NC1CCCCC1	-1%	?	57	11µM*	-26%	?
Nc1nc(Nc2ccccc2)nc(N2CCOCC2)c1[N+](=O)[O-]	0%	12%	-5	?	-9%	-46%
Nc1nnnn1/N=C/C=C/c1ccccc1	7%	3%	4	27%	33%	3%
